CYP2C9 inh – inhibitors of human CYP2C9. 20% of 96,000 active. CYP2C9 Supersomes, luciferin-H conversion, luminescence. P11712. inhibition, % at 5 µM. AID 777;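 active = blocking of liver enzyme CYP2C9 beyond about 50% at 5 µM, limit read from the data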
Target sequence (P11712 whole entry, looked up): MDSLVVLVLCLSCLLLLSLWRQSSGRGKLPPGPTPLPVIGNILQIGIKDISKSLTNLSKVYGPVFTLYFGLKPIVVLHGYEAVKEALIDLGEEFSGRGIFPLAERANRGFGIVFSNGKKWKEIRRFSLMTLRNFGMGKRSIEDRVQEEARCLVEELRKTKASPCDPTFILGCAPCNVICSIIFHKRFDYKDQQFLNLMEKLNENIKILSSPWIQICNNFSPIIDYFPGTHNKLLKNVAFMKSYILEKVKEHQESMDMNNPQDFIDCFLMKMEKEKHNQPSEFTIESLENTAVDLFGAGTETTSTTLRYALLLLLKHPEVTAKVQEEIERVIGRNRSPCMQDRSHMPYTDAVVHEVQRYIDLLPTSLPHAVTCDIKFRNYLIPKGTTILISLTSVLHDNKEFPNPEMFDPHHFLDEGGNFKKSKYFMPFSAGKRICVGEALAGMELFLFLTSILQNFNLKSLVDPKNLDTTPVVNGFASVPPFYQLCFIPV
CYP2C19 act – activators of human cytochrome P450 2C19; P33261; recombinant CYP2C19, luciferin-H EGE luminescence; active compounds read high; 0 = fully inhibited enzyme, 1 = untreated enzyme; activation factor at 5 µM; 96,000 tested, under 10 active; AID 1025;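 active = activation factor of at least 2 at 5 µM in the primary screen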;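 note: 0 = wells with 2.5 mM tranylcypromine and 1 = vehicle-only wells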
EphB4 antag – antagonists of human EphB4-ephrin-B2 interaction; P54760; EphB4 LBD / TNYL-RAW-Alexa532 peptide, fluorescence polarization; inhibition, % at 7 µM; 0.15% of 97,000 active;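 active = inhibition above the screen-wide mean inhibition plus 3 SD, cut at about 15% in these data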;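 note: 0% = DMSO wells and 100% = excess unlabeled TNYL-RAW peptide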
CYP2C19 inhib – human CYP2C19 inhibition. P33261. CYP2C19 Supersomes, luciferin-H EGE luminescence, 30 min. inhibition, % at 5 µM. 21% of 96,000 active. AID 778;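 active = CYP2C19 inhibition above a set limit at 5 µM in the primary screen, cut at about 50% in these data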;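 note: plate controls were negative control wells for no effect and 2.5 mM tranylcypromine positive control for full effect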
CYP2C9 activ – increases human cytochrome P450 2C9 activity | activation factor at 5 µM | recombinant CYP2C9, luciferin-H conversion, luminescence; active compounds read high; factor 1 = untreated enzyme, 0 = blocked | AID 1024 | 1.4% of 96,000 active | P11712;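 active = activation factor of 2 or more for CYP2C9 at a 5 µM dose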;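 note: 0 = sulfaphenazole-blocked wells and 1 = vehicle-only wells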
* hit, by the source's call; . = no result shown. Only some compounds are listed: those with a hit (about 27% of all), similar ones and a draw of the others.

SMILES | CYP2C9 inh | CYP2C19 act | EphB4 antag | CYP2C19 inhib | CYP2C9 activ
O=C(NCc1cccnc1)c1cccc(Cl)c1 | -23 | 0.3 | -11 | 73* | 1.2
CCCC(C(=O)NC1CCCCC1)N(Cc1ccco1)C(=O)CNS(=O)(=O)c1ccccc1 (stereo not drawn) | 21 | 0.7 | -6 | 29 | 0.8
Cc1csc(SCc2nnc(-c3ccccc3Br)o2)n1 | 42 | 0.4 | -3 | 60* | 0.6
Cc1ccccc1OCCCN1C(=O)C(=O)c2cccc(C)c21 | 10 | 0.8 | 2 | 21 | 0.9
CN(C)c1nc(NS(=O)(=O)c2ccc(Cl)cc2)nc(N(C)C)n1 | 30 | 0.8 | 0 | 22 | 0.7
CC1CCCC2(C1)NC(=S)c1c(sc3c1CCCC3)N2 (stereo not drawn) | 5 | 0.8 | -1 | 20 | 0.9
CCCCn1c(SCC(=O)Nc2nccs2)nc2ccccc2c1=O | 18 | 0.9 | -10 | 8 | 0.8
COc1ccc(NC(=S)NCCCn2ccnc2)cc1 | . | . | -1 | . | .
NC(=O)CSc1nnc(Cc2csc(Nc3ccccc3)n2)n1Cc1ccccc1 | 49 | 0.3 | -5 | 66* | 0.5
CCOc1ccc(C(O)c2nccn2Cc2ccccc2)cc1 (stereo not drawn) | 35 | 0.2 | -7 | 80* | 0.7
CC1CCCN(c2nc3ccccc3nc2C(C#N)S(=O)(=O)c2ccccc2)C1 (stereo not drawn) | 30 | 0.9 | -5 | 10 | 0.7
Cc1ccccc1C(=O)NC1CC(C)(C)NC(C)(C)C1 | . | . | -1 | . | .
CCOC(=O)c1c(NC(=O)CSc2nnnn2CC)sc(C)c1C | 52* | 0.9 | -10 | 14 | 0.5
CCc1nnc(NC(=O)CSc2nnc(-c3cc4ccccc4cc3O)n2CCOC)s1 | 54* | 0.9 | 0 | 11 | 0.5
COC(=O)C1(C)Nc2ccccc2C(=O)N1c1ccccc1C (stereo not drawn) | 19 | 0.6 | 3 | 37 | 0.8
CCOc1ccccc1NC(=O)NC1(C(=O)N2CCN3CCCC3C2)CCCCC1 (stereo not drawn) | -7 | 0.7 | -4 | 30 | 1.1
O=C(NC1CCCCC1)C(c1ccco1)N(CCc1ccccc1)C(=O)C(F)(F)F (stereo not drawn) | . | . | -4 | . | .
COc1ccc(NC(=O)c2cc3c(s2)CCC3)cc1S(=O)(=O)N1CCOCC1 | 19 | 1 | 1 | 3 | 0.8
CCOC(=O)c1[nH]c(C)c(C(=O)NC2CCCC2)c1C | 35 | 0.5 | -7 | 54* | 0.6
O=C(NC1CC1)c1c[nH]c2ccc(S(=O)(=O)Nc3cccc(C(F)(F)F)c3)cc2c1=O | 54* | 0.8 | -10 | 15 | 0.5
Cc1cccc(CS(=O)(=O)c2nnc([C@H](Cc3ccccc3)NC(=O)OC(C)(C)C)o2)c1 | 56* | 0.6 | 1 | 36 | 0.4
Cc1cccc(NS(=O)(=O)c2cccs2)n1 | -9 | 1.1 | -4 | -8 | 1.1
Cn1c(=O)oc2cc(S(=O)(=O)N3CCCC(C(=O)Nc4ccccn4)C3)ccc21 (stereo not drawn) | -3 | 1 | 2 | 1 | 1
CN1c2ccccc2C(C)(C)C12C=Cc1cc(O)ccc1O2 (stereo not drawn) | 61* | 0.2 | -6 | 76* | 0.4
COc1ccccc1CNC(=O)c1cc2c(s1)CS(=O)(=O)C2 | -24 | 1 | . | -5 | 1.2
SMILES | CYP2C9 inh | CYP2C19 act | EphB4 antag | CYP2C19 inhib | CYP2C9 activ
CCOC(=O)N1CC=C2C(C#N)=C(N)C(C#N)(C#N)[C@H](c3ccccc3OCC)[C@H]2C1 | 13 | 0.8 | 2 | 15 | 0.9
O=C(Nc1ccccc1)N1CCCC(c2nc(-c3ccc(F)cc3)no2)C1 (stereo not drawn) | 48 | 0.6 | -4 | 36 | 0.5
Cc1ccc(-c2nc3ccccc3n2C)o1 | 26 | 0.3 | 0 | 67* | 0.7
CSC(=NS(=O)(=O)c1ccc(C)cc1)SC | -106 | 0.8 | -1 | 21 | 2.1*
COc1ccc(S(=O)(=O)NC(C)(C)C)cc1-c1nnc2c3ccccc3c(C)nn12 | 46 | 0.3 | -2 | 66* | 0.5
CC1Cc2nc(SCC(=O)Nc3ccc(F)cc3F)n(C)c(=O)c2S1 (stereo not drawn) | 53* | 0.7 | 1 | 27 | 0.5
COc1ccc(-c2nc(CC(=O)O)cs2)cc1 | -4 | 1.1 | 1 | -15 | 1

Assay outcomes: PubChem BioAssay, several laboratories
